High-throughput results as filed in PubChem BioAssay.
CFTR F508del cor = CFTR F508del correction in bronchial cells; CFBE cells, YFP halide quenching; stimulated with forskolin plus potentiator P3; % fluorescence drop versus neutral controls; activity (quench increase), % at 7.58 µM; actives 0.36% (n = 350,000); AID 720511;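 active = mean added fluorescence quench of at least 8% versus neutral control, with both replicates also reaching 8%; inconclusive = only one of the mean or replicate conditions met; inactive = mean below 8% and not both replicates reaching 8%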;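 also: cells transiently co-express mutant CFTR-F508del with the halide-sensitive YFP; corrector assay measuring rescue of mutant channel to the surface after 24 h compound exposure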
PAX8 reporter = inhibitors of PAX8 transcriptional activity in RMG-I cells; actives 1.2% (n = 360,000); inhibition, % at 12.6 µM; RMG-I TPO-luciferase reporter, SteadyGlo, 24 h;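 active = mean replicate inhibition at least 60% with every replicate also reaching 60%; inconclusive = only one of the two criteria is met; inactive = mean below 60% and not all replicates reaching 60%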;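 also: luciferase light reporting Pax8 driven TPO promoter activity; plate controls were median of neutral control wells for no effect and mitoxantrone controls for full effect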
LGR2 antag = inhibitors of bursicon-induced Drosophila LGR2 receptor cAMP signaling. HEK293 LGR2, CRE-luciferase, bursicon-stimulated, 4 h. inhibition, % at 9.99 µM. actives 0.35% (n = 380,000). AID 720647;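 active = drop in luminescence signal, shown as inhibition above about 50% in the replicate tests, limit read from the data, passing the limit was not always enough; inconclusive = probably only some replicates passing the limit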;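 also: agonist challenge used bursicon conditioned medium at about half maximal strength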
EWS-Fli block = inhibitors of EWS/Fli oncoprotein transcriptional activity | A673 NR0B1-luciferase reporter, viability-normalised | inhibition, % at 12.6 µM | actives 0.67% (n = 350,000) | AID 651661;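 active = mean inhibition of at least 50% after viability correction, with every replicate also passing that limit; inconclusive = mean reaches 50% but only one of two replicates passes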;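 also: firefly luciferase signal divided by Alamar Blue viability fluorescence both relative to DMSO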
* marks the source's active call; other numbers are inactive results. Sampled rows, rich in hits. Any-hit rate of the full collection: about 1.8%.

Results for C[C@@H]1CN([C@@H](C)CO)C(=O)c2cc(NS(C)(=O)=O)ccc2O[C@H]1CN(C)Cc1ccncc1 ?
CFTR F508del cor: -0.1; PAX8 reporter: 2.4; LGR2 antag: -11.8; EWS-Fli block: 2.1

What do the screens show for `Cc1cc2c(cc1S(=O)(=O)Nc1ccc(F)cc1)n(C)c(=O)c(=O)n2C`?
CFTR F508del cor: 10.9*; PAX8 reporter: 3.8; LGR2 antag: 17.6; EWS-Fli block: 9.5

Results for COc1ccc(F)cc1C1=CC(=O)C[C@H](c2ccc3c(c2)OCO3)C1 ?
CFTR F508del cor: -1.7; PAX8 reporter: -1.7; LGR2 antag: 3.0; EWS-Fli block: 53.0*

Results for COc1cccc(C#Cc2ccc([C@H]3[C@@H](CO)N(C(=O)C4CCCCC4)[C@H]3C#N)cc2)c1 ?
CFTR F508del cor: -0.4; PAX8 reporter: 78.3*; LGR2 antag: -7.5; EWS-Fli block: 15.6

What do the screens show for `CC[n+]1ccccc1/C=C1\Sc2ccc(C)cc2N1C`?
CFTR F508del cor: 0.7; PAX8 reporter: 42.4; LGR2 antag: 12.8; EWS-Fli block: 55.0*

What do the screens show for `Cc1nc2cc(-c3ccccc3)sc2c(=O)n1N`?
CFTR F508del cor: -2.5; PAX8 reporter: 75.5*; LGR2 antag: 98.3*; EWS-Fli block: 75.7*

How did O=C(NCCCN1CCOCC1)C(=O)N/N=C/c1c(Cl)cccc1Cl do in these assays?
PAX8 reporter: -5.9; LGR2 antag: 6.7; EWS-Fli block: 4.2

What do the screens show for `Cc1cc[n+](C(C)C(=O)c2ccc(-c3ccccc3)cc2)cc1` (configuration not stated)?
CFTR F508del cor: 3.7; PAX8 reporter: 68.5*; LGR2 antag: -6.0; EWS-Fli block: 15.3

Results for C[C@@H]1CN([C@@H](C)CO)C(=O)CCCn2cc(nn2)CO[C@@H]1CN(C)C(=O)C1CC1 ?
CFTR F508del cor: 0.9; PAX8 reporter: 1.2; LGR2 antag: -1.2; EWS-Fli block: 2.6

How did CN(C)CC(=O)Nc1ccc2c(c1)[C@H]1C[C@@H](CC(=O)NCc3ccccc3F)O[C@H](CO)[C@H]1O2 do in these assays?
CFTR F508del cor: -1.9; PAX8 reporter: -12.2; LGR2 antag: 9.0; EWS-Fli block: 3.2

What do the screens show for `O=C1N(Cc2ccccc2)Cc2ccccc2[C@@H]2OC(c3ccc(OCCCO)cc3)=N[C@]12Cc1ccccc1`?
CFTR F508del cor: -1.9; PAX8 reporter: 64.2*; EWS-Fli block: 10.4

How did CN(C)c1ccc(C(O)Cc2nc3ccccc3n2C)cc1 (configuration not stated) do in these assays?
CFTR F508del cor: -1.1; PAX8 reporter: 42.2; LGR2 antag: 49.5; EWS-Fli block: -57.9

What do the screens show for `O=C(N[C@@H]1CC[C@H](CCNS(=O)(=O)c2ccc(Cl)cc2)O[C@H]1CO)c1ccccn1`?
CFTR F508del cor: 1.7; PAX8 reporter: -3.7; LGR2 antag: 4.4; EWS-Fli block: -7.5

How did C[C@H]1CCCCO[C@@H](CN(C)Cc2ccc3c(c2)OCO3)[C@@H](C)CN([C@@H](C)CO)C(=O)c2cc(NC(=O)Nc3cccc4ccccc34)ccc2O1 do in these assays?
CFTR F508del cor: -2.9; PAX8 reporter: 35.5; LGR2 antag: -14.4; EWS-Fli block: 46.2

Results for C[C@H](NC(=O)c1ccc(Cl)c(S(=O)(=O)N2CCOCC2)c1)c1nc2ccccc2[nH]1 ?
CFTR F508del cor: 0.6; PAX8 reporter: 6.6; LGR2 antag: 4.4; EWS-Fli block: 5.3

Results for O=C(/C=C/Nc1ccc(F)cc1Br)c1ccccc1 ?
PAX8 reporter: 14.5; LGR2 antag: 93.6*

Results for Nc1ccc2cc3[nH]c4cc(N)ccc4c3nc2c1 ?
CFTR F508del cor: 6.5; PAX8 reporter: 90.3*; EWS-Fli block: 42.1

What do the screens show for `Cc1nc(NCc2cccnc2)c2c3c(sc2n1)CCCC3`?
CFTR F508del cor: 12.2*; PAX8 reporter: 10.4; LGR2 antag: -31.3; EWS-Fli block: 11.8

Results for N#CC1C(=O)Nc2cccnc21 (configuration not stated) ?
CFTR F508del cor: -2.8; PAX8 reporter: 14.9; LGR2 antag: 5.2; EWS-Fli block: 3.3

Results for COc1ccc(C=O)cc1COc1ccc([N+](=O)[O-])c(C)c1 ?
CFTR F508del cor: -4.4; PAX8 reporter: 3.0; LGR2 antag: -35.2; EWS-Fli block: 1.1
